The supplement of paper PMC11732987, “Enantioselective OTUD7B fragment discovery through chemoproteomics screening and high-throughput optimisation” (Communications Chemistry, 2025)

Legend:
Experiment in all cases: log2 ratio of Biotin-Ahx-Ub-VS probe labelling (fragment/DMSO); higher = less target engagement (more negative = stronger competition), active = hit call of the paper (q ≤ 0.05, log2 ratio ≤ -1)
Conditions in all cases: compound concentration: 200 uM; treatment time: 3 h
[1] = molecular target: USP34 (UniProt Q70CQ2)
In short: (§1)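 Fragment (200 µM) or vehicle was incubated for 3 h with triplicate HEK293T lysate samples of 495 µg, which were then treated with Biotin-Ahx-Ub-VS at 0.5 µM final for 1 h. Labelled DUBs were enriched on NeutrAvidin, digested with LysC and trypsin, and analysed by diaPASEF LC-MS/MS. Values are average log2 fragment/vehicle ratios from an unpaired t-test on global-median-normalised Spectronaut label-free quantities, using proteins with ≥2 unique peptides.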

[2] = molecular target: T1, USP36 (UniProt Q9P275)
T1 sequence (whole entry): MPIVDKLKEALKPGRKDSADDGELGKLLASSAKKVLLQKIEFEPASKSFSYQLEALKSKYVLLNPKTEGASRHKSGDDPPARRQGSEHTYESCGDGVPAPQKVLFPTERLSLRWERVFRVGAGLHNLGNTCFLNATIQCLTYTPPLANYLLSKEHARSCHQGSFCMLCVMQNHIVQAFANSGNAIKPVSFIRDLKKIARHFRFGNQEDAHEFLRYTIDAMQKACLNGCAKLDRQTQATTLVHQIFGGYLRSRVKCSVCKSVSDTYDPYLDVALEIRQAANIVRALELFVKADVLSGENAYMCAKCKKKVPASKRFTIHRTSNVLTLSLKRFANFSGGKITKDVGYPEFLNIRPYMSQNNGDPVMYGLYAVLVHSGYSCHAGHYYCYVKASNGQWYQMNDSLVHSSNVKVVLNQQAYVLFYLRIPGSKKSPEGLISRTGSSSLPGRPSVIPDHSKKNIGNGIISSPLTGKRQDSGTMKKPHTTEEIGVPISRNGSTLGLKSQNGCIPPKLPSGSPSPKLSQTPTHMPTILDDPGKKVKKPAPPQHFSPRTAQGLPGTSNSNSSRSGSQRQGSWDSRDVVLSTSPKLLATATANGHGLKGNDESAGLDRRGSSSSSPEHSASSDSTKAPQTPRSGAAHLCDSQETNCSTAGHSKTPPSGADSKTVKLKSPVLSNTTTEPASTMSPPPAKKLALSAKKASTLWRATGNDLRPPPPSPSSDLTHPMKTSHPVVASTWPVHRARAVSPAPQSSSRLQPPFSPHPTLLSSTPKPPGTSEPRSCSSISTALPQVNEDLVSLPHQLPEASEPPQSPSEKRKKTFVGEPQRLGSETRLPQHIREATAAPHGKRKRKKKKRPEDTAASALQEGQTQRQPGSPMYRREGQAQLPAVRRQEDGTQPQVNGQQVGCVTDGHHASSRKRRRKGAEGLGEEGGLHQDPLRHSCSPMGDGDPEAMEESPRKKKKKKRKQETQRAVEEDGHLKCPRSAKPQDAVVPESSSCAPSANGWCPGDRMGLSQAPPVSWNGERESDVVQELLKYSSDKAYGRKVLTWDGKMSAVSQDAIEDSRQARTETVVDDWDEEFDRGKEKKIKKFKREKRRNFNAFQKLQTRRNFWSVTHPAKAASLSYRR
In short: as §1

[3] = molecular target: T2, USP38 (UniProt Q8NB14)
T2 sequence (whole entry): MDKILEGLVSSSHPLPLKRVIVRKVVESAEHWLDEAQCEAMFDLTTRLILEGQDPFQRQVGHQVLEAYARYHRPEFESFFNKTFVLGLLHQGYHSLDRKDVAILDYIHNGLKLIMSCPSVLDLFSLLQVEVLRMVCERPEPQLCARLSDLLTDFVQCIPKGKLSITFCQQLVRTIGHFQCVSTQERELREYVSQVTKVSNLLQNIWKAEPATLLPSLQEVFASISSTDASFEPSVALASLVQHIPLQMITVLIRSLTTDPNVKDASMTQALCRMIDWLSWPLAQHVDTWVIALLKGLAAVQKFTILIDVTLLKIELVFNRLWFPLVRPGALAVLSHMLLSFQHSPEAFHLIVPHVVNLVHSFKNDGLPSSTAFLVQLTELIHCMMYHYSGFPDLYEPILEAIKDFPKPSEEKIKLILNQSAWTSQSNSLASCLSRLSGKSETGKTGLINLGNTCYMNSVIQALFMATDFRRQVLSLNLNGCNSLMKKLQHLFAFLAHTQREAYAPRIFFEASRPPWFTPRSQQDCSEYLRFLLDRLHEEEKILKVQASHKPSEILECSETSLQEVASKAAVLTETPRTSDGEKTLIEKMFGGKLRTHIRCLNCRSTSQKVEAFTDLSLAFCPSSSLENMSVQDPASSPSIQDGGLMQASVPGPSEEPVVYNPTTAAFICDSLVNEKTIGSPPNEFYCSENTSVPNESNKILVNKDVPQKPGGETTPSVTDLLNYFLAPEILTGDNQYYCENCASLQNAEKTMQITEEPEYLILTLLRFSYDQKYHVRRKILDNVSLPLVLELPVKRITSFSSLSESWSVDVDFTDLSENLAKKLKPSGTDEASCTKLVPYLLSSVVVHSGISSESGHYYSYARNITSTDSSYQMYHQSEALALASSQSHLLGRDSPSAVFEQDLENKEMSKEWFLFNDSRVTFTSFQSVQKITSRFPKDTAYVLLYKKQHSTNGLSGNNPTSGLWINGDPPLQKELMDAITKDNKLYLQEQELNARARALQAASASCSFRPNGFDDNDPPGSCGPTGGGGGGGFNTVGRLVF
In short: as §1

[4] = molecular target: T3, USP39 (UniProt Q53GS9)
T3 sequence (whole entry): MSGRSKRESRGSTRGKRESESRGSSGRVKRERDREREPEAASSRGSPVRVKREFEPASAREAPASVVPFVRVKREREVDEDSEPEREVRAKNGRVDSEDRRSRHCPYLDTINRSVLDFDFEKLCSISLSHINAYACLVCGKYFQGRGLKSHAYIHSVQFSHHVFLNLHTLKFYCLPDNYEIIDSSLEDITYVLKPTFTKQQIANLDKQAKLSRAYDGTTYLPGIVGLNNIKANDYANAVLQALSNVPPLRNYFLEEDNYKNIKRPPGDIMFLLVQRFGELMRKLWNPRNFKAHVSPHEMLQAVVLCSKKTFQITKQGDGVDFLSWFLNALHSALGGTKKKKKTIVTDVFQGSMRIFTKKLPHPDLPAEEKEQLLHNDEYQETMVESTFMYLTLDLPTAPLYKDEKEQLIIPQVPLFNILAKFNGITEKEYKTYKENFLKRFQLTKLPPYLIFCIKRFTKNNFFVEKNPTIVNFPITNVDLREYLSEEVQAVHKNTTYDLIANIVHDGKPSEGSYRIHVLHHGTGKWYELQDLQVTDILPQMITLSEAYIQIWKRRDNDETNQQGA
In short: as §1

[5] = molecular target: T4, USP4 (UniProt Q13107)
T4 sequence (whole entry): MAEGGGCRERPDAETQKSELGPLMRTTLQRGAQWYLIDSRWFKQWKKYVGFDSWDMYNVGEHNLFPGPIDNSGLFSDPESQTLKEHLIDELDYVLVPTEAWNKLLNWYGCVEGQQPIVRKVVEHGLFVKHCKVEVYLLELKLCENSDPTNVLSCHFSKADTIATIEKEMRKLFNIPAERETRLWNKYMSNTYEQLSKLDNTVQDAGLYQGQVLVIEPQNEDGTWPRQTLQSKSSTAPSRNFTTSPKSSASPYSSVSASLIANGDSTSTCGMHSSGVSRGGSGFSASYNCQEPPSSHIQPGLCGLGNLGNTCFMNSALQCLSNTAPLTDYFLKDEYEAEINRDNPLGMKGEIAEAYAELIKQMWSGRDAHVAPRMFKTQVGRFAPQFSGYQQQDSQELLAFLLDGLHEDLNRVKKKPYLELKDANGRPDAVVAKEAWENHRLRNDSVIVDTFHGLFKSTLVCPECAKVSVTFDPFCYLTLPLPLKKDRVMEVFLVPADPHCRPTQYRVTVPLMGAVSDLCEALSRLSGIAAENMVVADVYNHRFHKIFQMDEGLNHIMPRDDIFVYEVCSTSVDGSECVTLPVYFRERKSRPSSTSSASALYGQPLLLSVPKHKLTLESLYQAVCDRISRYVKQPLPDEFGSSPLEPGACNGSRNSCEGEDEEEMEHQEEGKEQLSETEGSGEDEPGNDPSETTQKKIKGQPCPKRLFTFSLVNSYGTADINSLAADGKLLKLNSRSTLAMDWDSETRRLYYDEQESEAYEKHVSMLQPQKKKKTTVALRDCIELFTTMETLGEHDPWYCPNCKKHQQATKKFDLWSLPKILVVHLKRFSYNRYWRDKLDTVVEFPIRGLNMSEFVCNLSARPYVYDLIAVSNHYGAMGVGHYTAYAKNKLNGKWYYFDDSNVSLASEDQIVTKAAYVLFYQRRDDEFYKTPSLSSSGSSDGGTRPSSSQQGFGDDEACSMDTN
In short: as §1

Measured: log2 ratio of Biotin-Ahx-Ub-VS probe labelling

Sequence of USP34 (Q70CQ2 whole entry, the tested form may be a part): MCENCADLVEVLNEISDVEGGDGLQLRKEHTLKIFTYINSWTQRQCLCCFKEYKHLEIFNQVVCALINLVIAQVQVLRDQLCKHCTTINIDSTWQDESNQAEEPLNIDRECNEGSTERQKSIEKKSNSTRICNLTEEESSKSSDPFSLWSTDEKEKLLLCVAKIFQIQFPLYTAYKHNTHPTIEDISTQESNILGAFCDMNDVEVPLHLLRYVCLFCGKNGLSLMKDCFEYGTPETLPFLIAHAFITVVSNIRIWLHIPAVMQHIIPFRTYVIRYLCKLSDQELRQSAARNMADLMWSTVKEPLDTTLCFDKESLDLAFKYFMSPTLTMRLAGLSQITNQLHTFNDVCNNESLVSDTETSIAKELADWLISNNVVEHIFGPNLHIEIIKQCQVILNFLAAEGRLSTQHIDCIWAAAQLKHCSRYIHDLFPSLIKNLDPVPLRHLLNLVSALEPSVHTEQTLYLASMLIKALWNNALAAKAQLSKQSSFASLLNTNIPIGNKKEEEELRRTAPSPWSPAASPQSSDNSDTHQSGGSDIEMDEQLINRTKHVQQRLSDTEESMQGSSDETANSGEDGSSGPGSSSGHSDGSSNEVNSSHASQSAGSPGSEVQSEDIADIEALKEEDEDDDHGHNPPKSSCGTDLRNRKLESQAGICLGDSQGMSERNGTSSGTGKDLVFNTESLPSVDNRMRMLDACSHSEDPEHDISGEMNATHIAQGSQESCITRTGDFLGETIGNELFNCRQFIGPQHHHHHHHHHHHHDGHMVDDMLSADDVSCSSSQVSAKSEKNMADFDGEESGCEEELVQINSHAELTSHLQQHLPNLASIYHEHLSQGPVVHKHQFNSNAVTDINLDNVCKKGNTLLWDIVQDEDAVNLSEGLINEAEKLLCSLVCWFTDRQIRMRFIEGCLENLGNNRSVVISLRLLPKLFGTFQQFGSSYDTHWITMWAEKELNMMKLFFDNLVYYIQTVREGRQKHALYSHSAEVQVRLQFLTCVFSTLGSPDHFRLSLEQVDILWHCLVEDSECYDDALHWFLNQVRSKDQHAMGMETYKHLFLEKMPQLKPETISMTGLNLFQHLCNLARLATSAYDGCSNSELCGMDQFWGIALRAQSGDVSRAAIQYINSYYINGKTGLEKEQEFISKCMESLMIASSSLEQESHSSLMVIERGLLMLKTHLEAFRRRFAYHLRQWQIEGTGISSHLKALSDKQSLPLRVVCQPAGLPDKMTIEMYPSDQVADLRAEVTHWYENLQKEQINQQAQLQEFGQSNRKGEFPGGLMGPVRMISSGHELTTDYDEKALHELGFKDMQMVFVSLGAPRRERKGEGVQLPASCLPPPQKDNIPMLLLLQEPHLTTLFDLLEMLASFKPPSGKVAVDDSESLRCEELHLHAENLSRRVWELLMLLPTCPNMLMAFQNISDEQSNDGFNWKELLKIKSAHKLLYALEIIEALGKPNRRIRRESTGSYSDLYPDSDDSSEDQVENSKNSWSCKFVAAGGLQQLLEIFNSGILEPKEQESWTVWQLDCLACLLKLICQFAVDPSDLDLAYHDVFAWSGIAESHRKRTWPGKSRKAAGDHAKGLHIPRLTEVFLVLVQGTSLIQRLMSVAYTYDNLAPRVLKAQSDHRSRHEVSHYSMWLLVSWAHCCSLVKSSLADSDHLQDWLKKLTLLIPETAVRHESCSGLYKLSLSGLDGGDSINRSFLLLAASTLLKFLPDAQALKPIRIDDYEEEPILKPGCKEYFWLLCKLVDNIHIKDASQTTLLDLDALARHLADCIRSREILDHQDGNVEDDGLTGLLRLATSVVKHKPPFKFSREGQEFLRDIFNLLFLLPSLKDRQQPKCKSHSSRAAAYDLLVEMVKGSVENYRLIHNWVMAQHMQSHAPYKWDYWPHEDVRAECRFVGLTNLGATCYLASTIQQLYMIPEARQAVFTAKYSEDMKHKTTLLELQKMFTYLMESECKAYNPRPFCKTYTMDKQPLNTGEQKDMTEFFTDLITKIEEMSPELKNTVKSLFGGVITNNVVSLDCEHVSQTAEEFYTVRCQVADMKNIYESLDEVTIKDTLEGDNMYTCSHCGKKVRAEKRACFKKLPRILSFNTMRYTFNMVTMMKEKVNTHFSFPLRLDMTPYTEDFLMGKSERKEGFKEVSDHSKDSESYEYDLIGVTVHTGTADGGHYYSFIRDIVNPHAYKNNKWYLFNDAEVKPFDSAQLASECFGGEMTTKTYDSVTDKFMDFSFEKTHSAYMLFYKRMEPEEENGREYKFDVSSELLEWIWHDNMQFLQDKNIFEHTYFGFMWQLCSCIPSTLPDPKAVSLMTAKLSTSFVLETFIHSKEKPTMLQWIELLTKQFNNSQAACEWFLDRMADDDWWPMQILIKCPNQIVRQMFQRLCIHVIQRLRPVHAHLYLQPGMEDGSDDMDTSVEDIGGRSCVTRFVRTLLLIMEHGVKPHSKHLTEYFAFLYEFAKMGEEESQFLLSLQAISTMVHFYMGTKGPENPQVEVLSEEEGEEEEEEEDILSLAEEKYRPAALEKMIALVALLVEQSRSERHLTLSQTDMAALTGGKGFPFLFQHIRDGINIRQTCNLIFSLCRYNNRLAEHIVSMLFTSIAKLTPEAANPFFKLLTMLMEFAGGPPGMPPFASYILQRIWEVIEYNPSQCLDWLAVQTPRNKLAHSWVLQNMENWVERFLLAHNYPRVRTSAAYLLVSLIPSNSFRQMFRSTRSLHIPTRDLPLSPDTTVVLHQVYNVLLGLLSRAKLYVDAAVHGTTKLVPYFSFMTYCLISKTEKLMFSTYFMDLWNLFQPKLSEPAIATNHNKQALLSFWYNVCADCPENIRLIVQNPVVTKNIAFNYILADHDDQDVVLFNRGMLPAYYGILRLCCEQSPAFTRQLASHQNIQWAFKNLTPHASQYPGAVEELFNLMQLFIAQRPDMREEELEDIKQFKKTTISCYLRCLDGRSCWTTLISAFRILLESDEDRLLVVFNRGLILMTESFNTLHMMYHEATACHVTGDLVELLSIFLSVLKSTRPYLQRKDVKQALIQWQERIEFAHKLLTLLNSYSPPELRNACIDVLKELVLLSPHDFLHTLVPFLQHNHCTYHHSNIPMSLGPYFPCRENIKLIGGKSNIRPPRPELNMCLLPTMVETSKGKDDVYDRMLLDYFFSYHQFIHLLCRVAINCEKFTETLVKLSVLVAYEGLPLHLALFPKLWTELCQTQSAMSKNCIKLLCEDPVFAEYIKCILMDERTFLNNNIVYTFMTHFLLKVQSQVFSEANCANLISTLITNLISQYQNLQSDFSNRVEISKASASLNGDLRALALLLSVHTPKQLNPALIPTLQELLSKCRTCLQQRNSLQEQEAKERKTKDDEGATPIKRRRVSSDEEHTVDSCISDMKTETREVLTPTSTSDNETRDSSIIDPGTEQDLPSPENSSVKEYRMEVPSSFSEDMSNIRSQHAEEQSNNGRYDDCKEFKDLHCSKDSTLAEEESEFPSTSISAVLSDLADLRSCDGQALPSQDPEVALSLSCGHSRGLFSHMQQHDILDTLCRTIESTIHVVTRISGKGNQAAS

Cl.O=C(CCl)N1CCn2cncc2C1
inactive: [1] -0.401 | [2] -0.24 | [3] -0.142 | [4] -0.167 | [5] -0.285
